Results reported in paper PMC10726135, “HNF4α isoforms regulate the circadian balance between carbohydrate and lipid metabolism in the liver”.
In all, about 18,000 sequences were measured (“log2 normalized intensity”: median about 0.39, highest 2% from about 6.6 on). This is one part of a sample in which the highest values are shown more often than they occur.

biological target: T1, HNF4alpha2 (COS-7 nuclear extract) (Homo sapiens, UniProt P41235 1-474); experiment: protein-binding microarray; COS-7 nuclear extract on double-stranded Agilent 4x180k PBM; binding buffer, salt, pH and temperature not given in the material; high values mean tight binding; conditions: chain copies: 2; label: 3' end of strand 1 on the slide; dsDNA, one strand shown
T1 sequence: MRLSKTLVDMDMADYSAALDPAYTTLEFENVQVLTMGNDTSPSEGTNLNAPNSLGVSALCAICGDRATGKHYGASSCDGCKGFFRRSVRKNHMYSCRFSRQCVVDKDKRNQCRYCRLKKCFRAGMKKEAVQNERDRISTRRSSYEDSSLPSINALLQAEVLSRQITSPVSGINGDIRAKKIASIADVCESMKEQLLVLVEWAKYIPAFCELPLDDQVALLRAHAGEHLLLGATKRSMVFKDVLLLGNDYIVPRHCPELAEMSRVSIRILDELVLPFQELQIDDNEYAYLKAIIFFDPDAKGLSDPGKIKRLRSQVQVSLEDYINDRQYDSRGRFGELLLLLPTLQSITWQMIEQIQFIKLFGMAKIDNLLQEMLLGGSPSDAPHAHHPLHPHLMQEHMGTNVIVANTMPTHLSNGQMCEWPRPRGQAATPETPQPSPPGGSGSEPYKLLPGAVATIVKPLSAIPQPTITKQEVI
Method in brief: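 Nuclear extracts of COS-7 cells transiently transfected with a human HNF4α isoform were applied to a custom Agilent SurePrint G3 4x180k array bearing ~44,000 double-stranded ~60-nt test sequences, each in quadruplicate. The bound protein was imaged on an Agilent G2565CA scanner at 2-µm resolution. Binding signal is the normalized, background-corrected gProcessedSignal from Agilent software.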

| Sequence | binding signal [log2 normalized intensity] |
| --- | --- |
| TGACCTTTGTCCTGGCACAACTGGATGGTGGCCTAGGGAGATTAGAGTATCGGTCGA | 5 |
| GGACTTGATCCAGGGCAAAGGTCATAATTTGCCTAGGGAGATTAGAGTATCGGTCGA | 6.98 |
| AACACTTACACCTGGGTGCTCCCTCCCCCTGCCTAGGGAGATTAGAGTATCGGTCGA | 4.36 |
| TTGACCTTCTCTGTTAACCCTTTGCAGCCCGCCTAGGGAGATTAGAGTATCGGTCGA | 2.61 |
| TATCTTGTGACCTTTGACTCATTATCCCCCGCCTAGGGAGATTAGAGTATCGGTCGA | 6.24 |
| ATTCTCACCACTAGGAAACTGACCTTTGCTGCCTAGGGAGATTAGAGTATCGGTCGA | 5.16 |
| TGGTTAGGTATTTTAAGTCACCAGATGAGAGCCTAGGGAGATTAGAGTATCGGTCGA | 0.217 |
| CTGCCCTTCTGACCTCCCAGGGATACTGTGGCCTAGGGAGATTAGAGTATCGGTCGA | 2.47 |
| GGGGACCTTTGGCCTTTACCTGTTACTTATGCCTAGGGAGATTAGAGTATCGGTCGA | 3.57 |
| AAACTTTAGTAGTCCAAAGCTCAGATTGCCGCCTAGGGAGATTAGAGTATCGGTCGA | 0.566 |
| GCAGATGTGTCTTTATAACAGACTGTAGGCGCCTAGGGAGATTAGAGTATCGGTCGA | 0.596 |
| ATGCCAGATGACCTTTGCCCTTGACTTTTTGCCTAGGGAGATTAGAGTATCGGTCGA | 8.55 |
| GTCCGGCAGAGCTATGGAATTTTGGCCTTTGCCTAGGGAGATTAGAGTATCGGTCGA | 3.22 |
| GACCATGTGATGTGAAGAGTGTGGACTTTCGCCTAGGGAGATTAGAGTATCGGTCGA | 4.26 |
| CATCTACCAGCGTAATTCTGGCTCTTTGAGGCCTAGGGAGATTAGAGTATCGGTCGA | 0.87 |
| CCACATTCTGAGACTAAAGAGTACACAAAGGCCTAGGGAGATTAGAGTATCGGTCGA | -0.922 |
| ACGACCTTTGGACTTGAATTATCCTTATGGGCCTAGGGAGATTAGAGTATCGGTCGA | 6.27 |
| TGTTACTTATAAATAATCTCAACCATACAAGCCTAGGGAGATTAGAGTATCGGTCGA | -0.991 |
| GCTAAGAGACAGCTCCACAGCTGGACTTTGGCCTAGGGAGATTAGAGTATCGGTCGA | 5.15 |
| TGCTTGGAATGCTATTTGCATTGACACAACGCCTAGGGAGATTAGAGTATCGGTCGA | 0.296 |
| GGGAAGCAGTGAGGGTGGGTTCAAAGGTCAGCCTAGGGAGATTAGAGTATCGGTCGA | 8.24 |

| Sequence | binding signal [log2 normalized intensity] |
| --- | --- |
| CCTTGCTATGGAGTGGACTTTGGCTTATGCGCCTAGGGAGATTAGAGTATCGGTCGA | 6.18 |
| CCTAAAATTGACCTTTGATCACTCATGGGCGCCTAGGGAGATTAGAGTATCGGTCGA | 8.21 |
| GGTGAGGGTTACAGGTGGACAAACAGGCTGGCCTAGGGAGATTAGAGTATCGGTCGA | -0.829 |
| GGACTTCGAATGGTATGCTAGAGTACTTGGGCCTAGGGAGATTAGAGTATCGGTCGA | 1.23 |
| GCGTGAGCCACCGCGCCCCGCCCCCAGTGCGCCTAGGGAGATTAGAGTATCGGTCGA | 5.65 |
| GGACTTGATCCATTCTACCCCTGTGGTTGAGCCTAGGGAGATTAGAGTATCGGTCGA | 2.25 |
| CTATTGTCCTATGACCCTGCCAAATCCCCCGCCTAGGGAGATTAGAGTATCGGTCGA | 4.52 |
| GGGTCATGCTGGTCTCCTTGCCCCACCCCCGCCTAGGGAGATTAGAGTATCGGTCGA | 5.55 |
| TTCCCATTCATAAAATTACGCCACAGAGTTGCCTAGGGAGATTAGAGTATCGGTCGA | -0.871 |
| TGCCCAGCTTGAATCACTCACTGACCTCTTGCCTAGGGAGATTAGAGTATCGGTCGA | 3.98 |
| TCACAGGTTCCAGCATGGACTTCACAGCCTGCCTAGGGAGATTAGAGTATCGGTCGA | -0.535 |
| CCCAAGATGGATTGGGTCCACACATTCCTAGCCTAGGGAGATTAGAGTATCGGTCGA | -0.811 |
| CATTGACTTTGCCTTTTGGCTAAAGTCCAAGCCTAGGGAGATTAGAGTATCGGTCGA | 4.16 |
| CCCACAGAGGGGGTTTGTTTTTTGCCCTTTGCCTAGGGAGATTAGAGTATCGGTCGA | 4.6 |
| AATGGGCAAAGGTCACAAGAGGTGCTGTGTGCCTAGGGAGATTAGAGTATCGGTCGA | 4.69 |
| CCCTGCCACTCTTTTTTAGACTTTGACCTCGCCTAGGGAGATTAGAGTATCGGTCGA | 10 |
| CACCTGTGTCAACATGGACTTTGTTGTTTGGCCTAGGGAGATTAGAGTATCGGTCGA | 4.33 |
| CTAAGAGATTTGAATATGTACATGGACTTTGCCTAGGGAGATTAGAGTATCGGTCGA | 6.19 |
| CCTGGTGACCTTTGTTTGGTCAAATACCTAGCCTAGGGAGATTAGAGTATCGGTCGA | 2.9 |
| TTTGTTGCCTCTTTTCTGCTTTTGGAATTTGCCTAGGGAGATTAGAGTATCGGTCGA | 2.71 |
| GGACTTTGAACCTTGGGTCTGTAATCTCACGCCTAGGGAGATTAGAGTATCGGTCGA | 7.11 |

| Sequence | binding signal [log2 normalized intensity] |
| --- | --- |
| GCAAACCTACCTGAACTTTGCCCCAGAGGAGCCTAGGGAGATTAGAGTATCGGTCGA | 5.9 |
| TTAAGATTTGACCCTTGGCCAGGTGCAGTGGCCTAGGGAGATTAGAGTATCGGTCGA | 4.65 |
| CACATGCTATTATTTTCCATCAGTGGACTTGCCTAGGGAGATTAGAGTATCGGTCGA | 3.5 |
| GACCTTTGGACTTGATAGAGTTTAAGTCTTGCCTAGGGAGATTAGAGTATCGGTCGA | 6.99 |
| TGTCTCTGGTCAGGGAGGGCTTTAGAATGTGCCTAGGGAGATTAGAGTATCGGTCGA | 1.01 |
| AGGGGCTGCTGGGAGTTGTAGTTTTTTGGGGCCTAGGGAGATTAGAGTATCGGTCGA | 1.54 |
| TCACCATATCCCTGAGAGGCCAGTTTGACCGCCTAGGGAGATTAGAGTATCGGTCGA | 2.83 |
| AACTTTGCAGCAGATAATTACCTGGACTCTGCCTAGGGAGATTAGAGTATCGGTCGA | 3.6 |
| GGGGGCAAGGTACACCATCTATGAGCTCAAGCCTAGGGAGATTAGAGTATCGGTCGA | 1.28 |
| CATAGCAAGAGTGACCTTTGCTCCAGTTCCGCCTAGGGAGATTAGAGTATCGGTCGA | 7.45 |
| TACCATGGGAGACCTCAGGGGTCATCAGATGCCTAGGGAGATTAGAGTATCGGTCGA | 2.49 |
| ATGACCTCTTTTAGTAACTGACTTTAACTTGCCTAGGGAGATTAGAGTATCGGTCGA | 1.5 |
| ATGTTAGTCTTGAGTCCCAAAGTCCAAAGGGCCTAGGGAGATTAGAGTATCGGTCGA | 5.42 |
| GCCCTTCCCCCCTCTGCAGCCTTACCCAGTGCCTAGGGAGATTAGAGTATCGGTCGA | 4.59 |
| GATGTTCGTTTGGATCGCTTGGCTCAGGCCGCCTAGGGAGATTAGAGTATCGGTCGA | -0.819 |
| GAGAAAAAGTCAACACTTAGGGTGGATACTGCCTAGGGAGATTAGAGTATCGGTCGA | -0.81 |
| CAATCCTGGAGAAGGAGCACCAATGACCTTGCCTAGGGAGATTAGAGTATCGGTCGA | 3.47 |
| TAATCAGAGCAGGAATTCTGATCTTTGACCGCCTAGGGAGATTAGAGTATCGGTCGA | 7.18 |
| CTGGTTCTGCAAGGCAACTGACCTTTGGATGCCTAGGGAGATTAGAGTATCGGTCGA | 8.08 |
